This passage reports Potency results from PubChem BioAssay AID588342 (National Center for Advancing Translational Sciences (NCATS), 2011).

The structures appear in SMILES notation. Hit rate of the full screen: of about 360,000 compounds, about 25,000 (6.9%) were called active. Entries that show only a call come without a potency. Inconclusive results (about 9%) are left out. Calls come from the whole dose curve; as a rule, active = well fitted inhibition curve with a large enough effect; inconclusive = small, poorly fitted or top-dose-only effect; inactive = flat fitted curve, though single readings scatter. For the sample, actives were picked, then their nearest neighbours and some compounds at random.
Potency is the fitted concentration of half-maximal effect.

The target of the assay is Luciferin 4-monooxygenase (Photinus pyralis) (UniProt P08659). The assay is described as follows: qHTS profiling assay for firefly luciferase inhibitor/activator using purifed enzyme and Km concentrations of substrates (counterscreen for miR-21 project). Note: nearly all actives have a fitted effect of over 55% in size. As to conditions: purified FLuc, luminescence inhibition; series mostly up to 57.5 µM. A digest of the protocol: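 Biochemical qHTS of compounds, final roughly 60 µM downward over six points, against 10 nM purified firefly luciferase using Km concentrations of substrates (10 uM D-luciferin, 10 uM ATP) in Tris acetate pH 7.5 buffer; luminescence output.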
Sequence of Luciferin 4-monooxygenase (Photinus pyralis) (P08659 whole entry, looked up): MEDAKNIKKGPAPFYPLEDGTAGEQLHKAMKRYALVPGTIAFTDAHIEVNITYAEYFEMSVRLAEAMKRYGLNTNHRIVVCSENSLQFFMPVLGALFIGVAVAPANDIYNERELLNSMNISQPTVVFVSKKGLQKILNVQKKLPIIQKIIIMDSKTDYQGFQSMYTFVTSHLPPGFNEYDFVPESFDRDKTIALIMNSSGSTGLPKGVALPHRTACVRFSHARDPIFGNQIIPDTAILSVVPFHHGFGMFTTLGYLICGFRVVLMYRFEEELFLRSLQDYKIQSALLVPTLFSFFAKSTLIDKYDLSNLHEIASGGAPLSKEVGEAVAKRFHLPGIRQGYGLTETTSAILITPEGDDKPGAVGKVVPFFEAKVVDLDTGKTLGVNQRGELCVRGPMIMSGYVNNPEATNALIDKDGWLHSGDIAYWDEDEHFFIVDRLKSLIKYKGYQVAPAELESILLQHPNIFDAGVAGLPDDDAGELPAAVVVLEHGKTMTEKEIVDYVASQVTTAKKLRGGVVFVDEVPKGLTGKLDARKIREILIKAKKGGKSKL
Background: In qHTS, concentration-response curves come from the screen itself.
Take `CCc1ccc(CNC(=O)C2CCN(c3nn4cc(-c5ccc(F)cc5)nc4s3)CC2)cc1`: the Potency entry was “inactive”.
For `NC(=O)CSc1nnc(NC(=O)c2ccc(Br)o2)s1`, the Potency was 16.9 µM (active).
`Cc1cc2nc(-c3ccc(NC(=O)c4cc5ccccc5o4)cc3)oc2cc1C`: the Potency was 23.9 µM (active).
The result for `O=C(/C=C/c1ccccc1)c1ccoc1` reads 15.1 µM (active); that for `COCC(=O)N=Nc1c(O)[nH]c2ccccc12`, “inactive”; that for `COc1cc(C(=O)Nc2ncccc2C)ccc1OCC(=O)N1CCOCC1`, “inactive”.
For the compound `C/C(=N\c1nc2ccccc2n1C)c1cc(Cl)ccc1O`, the Potency entry is “inactive”.
The value for `Cc1ccc(NC(=O)NC(=O)c2ccccc2)cc1F` was “inactive”; that for `O=C(CSc1nccn1Cc1ccc(Cl)cc1)NCc1ccccc1` was “inactive”; that for `O=C(NCc1cccc(Cl)c1)C1=CC=CN2CCS(=O)(=O)N=C12` was “inactive”.
Turning to `Cc1ccc(-c2cc(C(=O)N/N=C/C=C/c3ccco3)c3ccccc3n2)cc1C`, the Potency is 1.07 µM (active).
As to `CCC1CCC2(CC1)NC(=O)N(CC(=O)Nc1ccc(OC)cc1)C2=O` (configuration not stated), the Potency entry is “inactive”.
The result for `COc1ccc(N2CCN(C(=O)C3CCCN(C(=O)c4cc5sccc5n4C)C3)CC2)cc1` (configuration not stated) reads “inactive”; that for `CCOC(=O)c1c(S(=O)(=O)NCC(=O)Nc2ccc(Cl)c(C(F)(F)F)c2)c(C)n(C)c1C`, “inactive”.
The result for `O=C(COC(=O)C1CC2CCCC(C1)C2=O)NC(=O)c1ccccc1` (configuration not stated) reads “inactive”; that for `COc1ccc(C(=O)NC2=NCCS2)c(OC)c1`, 6.01 µM (active).
Regarding `O=C(O)C1CCN(C(=O)OCc2ccccc2)CC1`, the Potency was 10.7 µM (active).
The result for `CC1=C(c2ccc(Cl)cc2)S(=O)(=O)N=C1N1CCN(c2cc(C)ccc2C)CC1` reads “inactive”; that for `CC(=O)c1ccc(N2CCN(CC(=O)Nc3ccccc3N3CCOCC3)CC2)cc1`, “inactive”; that for `COc1cc2c(cc1OC)C(COc1ccc(F)cc1)N(C(=O)c1ccccc1F)CC2` (configuration not stated), “inactive”.
The value for `CCCN(C(=O)Cn1ncc2c([nH]c3ccc(C)cc32)c1=O)c1ccccc1C` was “inactive”; that for `O=C(NCCc1ccccn1)c1cc(-c2ccc(Cl)cc2)nc2ccccc12` was 16.9 µM (active); that for `COc1ccc(CNC(=O)C(C)n2nc(C)c3c(C)n(-c4ccccc4)nc3c2=O)c(OC)c1` (configuration not stated) was “inactive”.
Consider `C=CCc1cccc2cc(C(=O)OCC)c(=O)oc12`, for which the Potency result was “inactive”.
Regarding `COc1ccc(-c2nnc(SC(C)C(=O)NC3CC3)o2)cc1` (configuration not stated), the Potency result is “inactive”.
The result for `CCn1nnnc1SCC(=O)c1ccc(C)cc1C` reads 6.75 µM (active); that for `COC1=C(N2CCOCC2)C(=O)c2ccccc2C1=O`, “inactive”; that for `COc1ccc(OCCCC(=O)NCCc2ccccc2)cc1`, “inactive”.
Take `O=C(CCCCn1c(=O)c2ccccc2n(CC(=O)Nc2cccc(C(F)(F)F)c2)c1=O)NCc1ccc2c(c1)OCO2`: the Potency entry was “inactive”.
The value for `Cc1ccc(-c2cc(C(=O)N3CCc4ccccc4C3)no2)cc1` was 23.9 µM (active).
The result for `O=C(O)CC/C(=C\c1cc2c(cc1Br)OCO2)c1nc2ccccc2s1` reads “inactive”; that for `NC(=O)CSc1c[nH]c2ccccc12`, “inactive”; that for `CC(=O)Nc1ccc(NC(=O)COc2ncnc3ccccc23)cc1`, “inactive”.
The value for `CCCC(=O)N(CCN1CCOCC1)c1nc2ccc(OCC)cc2s1` was “inactive”.
Regarding `Cc1nc(-c2ccccc2)sc1-c1nc(-c2ccccc2)ncc1S(=O)(=O)c1ccccc1`, the Potency result is “inactive”.
The result for `O=C(Nc1cccc2cccnc12)c1cccc2c(Br)cccc12` reads “inactive”; that for `CC1Cc2cc(S(=O)(=O)CCC(=O)NCc3ccc(Cl)cc3)ccc2N1C(=O)C1CC1` (configuration not stated), “inactive”.
The result for `O=C(CCSc1ccccc1)N1CCN(c2ccccc2F)CC1` reads 10.7 µM (active); that for `Cc1cc(OC(=O)c2ccccc2Cl)ccc1N1C(=O)CCC1=O`, 5.36 µM (active); that for `Cc1c(C(=O)OC(C)C)sc(NC(=O)c2cccnc2)c1C#N`, 6.75 µM (active).
Take `O=C(NCCC1=CCCCC1)c1ccc2c(c1)N(Cc1ccccc1F)C(=O)c1ccccc1S2(=O)=O`: the Potency result is “inactive”.
The value for `COC(=O)c1ccc(CSc2ccc(S(=O)(=O)N3CCCCC3)cn2)cc1` was “inactive”; that for `COc1cc([N+](=O)[O-])ccc1NC(=O)CN1CCCC1` was “inactive”; that for `CN=C1S/C(=C\c2ccc(Sc3ccc(Cl)cc3)o2)C(=O)N1C` was “inactive”.
For the compound `Cn1ccc(NC(=O)Nc2ccc(Cl)cc2)n1`, the Potency was 16.9 µM (active).
As for `O=C(O[C@@H]1[C@H](Cc2ccccc2)NS(=O)(=O)[C@H]2C[C@@H]3C=C[C@]12O3)c1ccccc1Br`, the Potency entry is “inactive”.
For the compound `CC(=O)c1c(C)[nH]c(C(=O)OCC(=O)Nc2c(C)n(C)n(-c3ccccc3)c2=O)c1C`, the Potency result is “inactive”.
Consider `CCCn1nc(NS(=O)(=O)c2ccc(F)cc2)c2cc3ccccc3nc21`, for which the Potency entry is “inactive”.
Regarding `CCOC(=O)C1C(=O)NC(N2CCN(c3ccccc3)CC2)=NC1c1ccco1` (configuration not stated), the Potency entry is “inactive”.
On to `CCC(=O)Nc1c(C)n[nH]c1C`, for which the Potency entry is “inactive”.
The result for `Cc1cc2ccccc2n1CCC(=O)O` reads “inactive”; that for `O=C(Nc1nc2ccccc2s1)c1ccc2c(c1)OCO2`, 0.301 µM (active).
The value for `Cc1ccnc(SCC(N)=O)n1` was “inactive”; that for `CCc1ccccc1NC(=O)Cc1cn(C)c2ccccc12` was “inactive”.
For the compound `COc1ccc(-n2cnc3cc(C(=O)NC4CCCC4)ccc32)cc1`, the Potency result is “inactive”.
The result for `COc1ccccc1C1=CC(=O)C[C@H](c2ccc(F)cc2)C1` reads “inactive”; that for `Cc1ccnc(NC(=O)C(C)N2C(=O)c3ccccc3C2=O)c1` (configuration not stated), “inactive”; that for `Cc1ccc(C2C=C(c3ccc(Cl)cc3)Nc3nc(NC(=O)CCC(=O)O)nn32)cc1` (configuration not stated), “inactive”.
`Cc1nc2ccc(S(=O)(=O)N(C)CC(=O)NC(C)c3ccccc3)cc2s1` (configuration not stated): the Potency entry is “inactive”.
The value for `COc1ccc(CC(=O)N/N=C/c2cc([N+](=O)[O-])cc(Br)c2O)cc1` was “inactive”.
For the compound `O=c1c(-c2ccccc2)coc2cc(O)ccc12`, the Potency was 15.1 µM (active).
Turning to `CCOC(=O)c1cn[nH]c1NC(=S)Nc1ccccc1`, the Potency was 2.13 µM (active).
The value for `NC(=O)COc1ccc(NC(=O)c2ccccc2-c2ccccc2)cc1` was “inactive”; that for `CCN(CC)C(=O)CS(=O)CC(=O)Nc1cc(OCCOC)c(Cl)cc1Cl` (configuration not stated) was “inactive”.
The result for `O=C(CSc1ccccc1)Nc1ccc(C(=O)Nc2cccc(O)c2)cc1` reads “inactive”; that for `O=C(CC1Oc2ccccc2NC1=O)NCc1ccc(F)cc1` (configuration not stated), “inactive”; that for `Cc1cccc2c(=O)cc(CSc3ccccc3NC(=O)C(C)C)[nH]c12`, “inactive”.
For the compound `CN(c1ccccc1)S(=O)(=O)c1ccc(C(=O)NCCc2ccccc2)cc1`, the Potency result is “inactive”.
For the compound `COc1cc(C(=O)NC(=S)NCc2ccco2)cc(OC)c1OC`, the Potency result was “inactive”.
The value for `CCOc1ccccc1N(CC)C(=O)Nc1cn(C)c(=O)c2ccccc12` was “inactive”; that for `COc1cc(OC)c(S(=O)(=O)Nc2ccccc2C(=O)O)cc1S(=O)(=O)Nc1ccccc1C(=O)O` was “inactive”.
The value for `Cc1ccc2c(=O)c(C(=O)c3cccc(Cl)c3)cn(CC(=O)NCc3ccccc3)c2n1` was “inactive”; that for `CC(C)(C)OC(=O)N1CCC(c2c(C(=O)N3CCc4ccccc4C3)cnn2-c2ccc(F)cc2)CC1` was “inactive”; that for `CCOc1ccc(N2CC(c3nc4ccccc4n3CCOc3ccc(OC)cc3)CC2=O)cc1` (configuration not stated) was “inactive”.
The result for `Cc1ccc(C(=O)NCCc2nnc(SCC(=O)Nc3cccc(C(=O)O)c3)n2C)cc1` reads 10.7 µM (active).
For `COc1cc(C(=O)NCCc2csc3nc(-c4ccccc4C)nn23)cc(OC)c1OC`, the Potency entry was “inactive”.
The result for `Cc1nc2c(c(C)nn2-c2ccccc2)c(C)c1CCC(=O)NCCc1ccc(Cl)cc1` reads “inactive”.
The result for `Cc1cccc(C)c1OC(=O)CSc1nnc(-c2ccccc2)o1` reads “inactive”.
The result for `CCOC(=O)c1sc(NC(=O)c2ccncc2)nc1C` reads 19 µM (active); that for `COc1ccccc1CSc1nc2ccccc2[nH]1`, 13.5 µM (active); that for `CCCOc1ccc(NC(=O)CC2C(=O)N(c3ccccc3)C(=O)N2Cc2ccco2)cc1` (configuration not stated), “inactive”.
`COc1ccccc1CNC(=O)CCn1c(=O)c2ccccc2n(CC(=O)Nc2cccc(Cl)c2)c1=O`: the Potency result is “inactive”.
For the compound `CC1=NOC(=O)/C1=C\c1ccccc1`, the Potency entry is “inactive”.
The result for `CN1CCN(CCNC(=O)Nc2ccccc2[N+](=O)[O-])CC1` reads “inactive”; that for `Cc1ccccc1C(=O)Nc1ccc(N2CCCCCC2)cc1`, 10.7 µM (active); that for `CC(C)Cc1nc(Nc2ccc(S(=O)(=O)N3CCCC3)cc2)c2nnn(Cc3ccccc3)c2n1`, “inactive”.
The result for `O=C(c1cccc(S(=O)(=O)Nc2ccccc2Cl)c1)N1CCN(C(=O)c2ccco2)CC1` reads “inactive”; that for `Cc1ccc2nc(NC(=O)c3nc(SCc4ccccc4F)ncc3Cl)sc2c1`, “inactive”; that for `CC(C)Cn1c(-c2ccc(S(=O)(=O)N3CCOCC3)cc2)csc1=Nc1cc(Cl)ccc1Cl`, “inactive”.
`CCc1cc2c(cc3c(=O)n(CC(=O)N4CCN(c5cc(Cl)ccc5C)CC4)ncn32)s1`: the Potency entry is “inactive”.
The result for `COc1cc2c(cc1OC)/C(=C/C(=O)c1ccc(NC(C)=O)cc1)NCC2` reads 16.9 µM (active).
As to `O=C(c1ccccc1)N1CCN(c2ccc([N+](=O)[O-])c(NCc3ccco3)c2)CC1`, the Potency result was “inactive”.
The value for `CCOc1cc(/C=C2/C(=N)N3OC(C)=CC3=NC2=O)ccc1OC` was “inactive”; that for `CCc1nnc(NC(=O)C2CCN(C(=O)c3ccccc3C)CC2)s1` was “inactive”.
Take `CN(CC(=O)NC(=O)Nc1ccccc1F)Cc1ccccc1`: the Potency entry was “inactive”.
Consider `CCn1c2ccccc2c2cc(NC(=O)Nc3ccc([N+](=O)[O-])cc3C)ccc21`, for which the Potency result was “inactive”.
Consider `Cc1ccc(C)c(N2CCN(C(=O)CCc3c(C)nc4c(c3C)c(=O)n(C)c(=O)n4C)CC2)c1`, for which the Potency result is “inactive”.
On to `Cc1cccc2c1N(CCOc1ccccc1)C(=O)C2=O`, for which the Potency result is “inactive”.
With `CCOc1ccc(CC(=O)Nc2ccc(S(=O)(=O)Nc3cc(C)on3)cc2)cc1OCC`, the Potency entry is “inactive”.
Consider `COc1ccc2c(c1)c(=O)c(S(=O)(=O)c1ccc(F)cc1)cn2CC(=O)Nc1ccc(C)cc1C`, for which the Potency result was “inactive”.
The value for `COc1ccc(S(=O)(=O)NCC(c2ccc(N(C)C)cc2)N2CCc3ccccc32)cc1OC` (configuration not stated) was “inactive”; that for `COc1ccc(NC2CCCN(C(=O)c3ccncc3)C2)cc1` (configuration not stated) was “inactive”.
